According to PMC7862700, “An all-to-all approach to the identification of sequence-specific readers for epigenetic DNA modifications on cytosine”:

Columns and labels:
Assay in all cases: DAPPL (digital affinity profiling via proximity ligation, sequencing); 10 mM Tris-HCl pH 7.5, 50 mM NaCl, 1 mM DTT, 4% glycerol, room temperature, 30 min; GST-TFs on glutathione beads, 16-mer random dsDNA library, 0.1% formaldehyde crosslink after washing; high values mean tight binding
FLI1 = molecular target: T1, FLI1 (Homo sapiens, UniProt Q01543 1-452); conditions: protein: recombinant; tags: N-terminal GST; dsDNA, one strand shown
T1 sequence: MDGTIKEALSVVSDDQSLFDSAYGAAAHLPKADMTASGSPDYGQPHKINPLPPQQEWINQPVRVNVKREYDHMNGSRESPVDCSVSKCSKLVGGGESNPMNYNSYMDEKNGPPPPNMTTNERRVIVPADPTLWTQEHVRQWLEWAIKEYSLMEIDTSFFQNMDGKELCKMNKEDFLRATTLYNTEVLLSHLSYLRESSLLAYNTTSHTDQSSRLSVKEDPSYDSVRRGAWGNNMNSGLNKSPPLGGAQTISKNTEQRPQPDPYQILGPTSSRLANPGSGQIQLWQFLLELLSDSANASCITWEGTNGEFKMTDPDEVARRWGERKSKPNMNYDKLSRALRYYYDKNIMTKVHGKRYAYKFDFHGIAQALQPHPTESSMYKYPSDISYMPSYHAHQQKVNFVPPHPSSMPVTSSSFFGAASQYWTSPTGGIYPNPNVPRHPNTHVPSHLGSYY
In short: (§1)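 Human transcription factors were made in yeast as GST fusions, captured on glutathione beads and barcoded with DNA. With a tag-only sample included, the pool was incubated with 200 nmole of a random double-stranded 16-mer DNA library in Tris/NaCl/DTT/glycerol buffer at room temperature for 30 min, then crosslinked with 0.1% formaldehyde after washing, ligated by proximity, amplified and sequenced. For binding signal, each hexamer's read frequency for a factor is divided by its frequency for the tag-only sample.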

GABPA = molecular target: T2, GABPA (Homo sapiens, UniProt Q06546 1-454); conditions: protein: recombinant; tags: N-terminal GST; dsDNA, one strand shown
T2 sequence: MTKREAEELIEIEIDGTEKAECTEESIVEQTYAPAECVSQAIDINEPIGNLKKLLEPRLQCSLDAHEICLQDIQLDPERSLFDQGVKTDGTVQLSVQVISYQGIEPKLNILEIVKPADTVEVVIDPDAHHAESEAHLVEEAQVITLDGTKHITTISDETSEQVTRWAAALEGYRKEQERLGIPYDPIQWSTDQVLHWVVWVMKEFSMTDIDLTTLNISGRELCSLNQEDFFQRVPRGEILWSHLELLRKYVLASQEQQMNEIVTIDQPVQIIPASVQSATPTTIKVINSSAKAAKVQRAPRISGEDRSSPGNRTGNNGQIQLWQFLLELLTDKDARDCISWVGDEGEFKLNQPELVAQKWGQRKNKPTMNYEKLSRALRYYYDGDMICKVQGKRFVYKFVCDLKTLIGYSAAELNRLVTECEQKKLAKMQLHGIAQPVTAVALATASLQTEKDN
In short: as §1

ELF1 = ELF1 (Homo sapiens, UniProt P32519 1-619); conditions: protein: recombinant; tags: N-terminal GST; dsDNA, one strand shown
In short: as §1

EHF = molecular target: T3, EHF (Homo sapiens, UniProt Q9NZC4 1-300); conditions: protein: recombinant; tags: N-terminal GST; dsDNA, one strand shown
T3 sequence: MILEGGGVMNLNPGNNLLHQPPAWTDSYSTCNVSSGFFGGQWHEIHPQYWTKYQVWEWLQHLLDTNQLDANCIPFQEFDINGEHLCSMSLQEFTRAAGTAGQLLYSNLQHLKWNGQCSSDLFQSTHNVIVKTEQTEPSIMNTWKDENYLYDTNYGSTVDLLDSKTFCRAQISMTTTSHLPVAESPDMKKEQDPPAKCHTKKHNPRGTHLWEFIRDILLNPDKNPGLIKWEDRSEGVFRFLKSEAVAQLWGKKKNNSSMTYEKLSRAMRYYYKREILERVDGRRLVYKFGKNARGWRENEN
In short: as §1

SPIB = SPIB (Homo sapiens, UniProt Q01892 1-262); conditions: protein: recombinant; tags: N-terminal GST; dsDNA, one strand shown
In short: as §1

ELK3 = molecular target: T4, ELK3 (Homo sapiens, UniProt P41970 1-407); conditions: protein: recombinant; tags: N-terminal GST; dsDNA, one strand shown
T4 sequence: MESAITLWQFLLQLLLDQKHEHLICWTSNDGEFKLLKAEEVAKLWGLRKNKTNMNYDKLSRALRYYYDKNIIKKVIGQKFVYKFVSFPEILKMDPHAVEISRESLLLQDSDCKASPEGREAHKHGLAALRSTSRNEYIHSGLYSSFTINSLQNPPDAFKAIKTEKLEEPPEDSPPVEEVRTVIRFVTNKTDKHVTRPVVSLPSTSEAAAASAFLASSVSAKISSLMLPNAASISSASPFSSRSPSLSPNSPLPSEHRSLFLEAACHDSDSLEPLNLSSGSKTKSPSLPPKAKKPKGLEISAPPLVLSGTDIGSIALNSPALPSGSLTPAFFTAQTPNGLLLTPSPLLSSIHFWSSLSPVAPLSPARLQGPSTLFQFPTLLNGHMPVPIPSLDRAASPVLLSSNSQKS
In short: as §1

ELK4 = molecular target: T5, ELK4 (Homo sapiens, UniProt P28324-2 1-405); conditions: protein: recombinant; tags: N-terminal GST; dsDNA, one strand shown
T5 sequence: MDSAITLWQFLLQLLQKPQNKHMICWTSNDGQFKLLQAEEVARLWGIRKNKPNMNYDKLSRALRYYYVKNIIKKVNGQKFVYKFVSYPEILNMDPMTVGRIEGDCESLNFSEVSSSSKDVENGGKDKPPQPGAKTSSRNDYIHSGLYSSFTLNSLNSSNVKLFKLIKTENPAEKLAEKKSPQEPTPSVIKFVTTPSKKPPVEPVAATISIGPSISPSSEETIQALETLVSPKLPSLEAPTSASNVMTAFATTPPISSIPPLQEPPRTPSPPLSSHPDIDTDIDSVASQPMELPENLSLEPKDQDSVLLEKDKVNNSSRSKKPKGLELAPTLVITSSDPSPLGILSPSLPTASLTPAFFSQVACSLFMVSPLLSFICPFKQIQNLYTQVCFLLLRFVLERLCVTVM
In short: as §1

ETV2 = molecular target: T6, ETV2 (Homo sapiens, UniProt O00321 1-342); conditions: protein: recombinant; tags: N-terminal GST; dsDNA, one strand shown
T6 sequence: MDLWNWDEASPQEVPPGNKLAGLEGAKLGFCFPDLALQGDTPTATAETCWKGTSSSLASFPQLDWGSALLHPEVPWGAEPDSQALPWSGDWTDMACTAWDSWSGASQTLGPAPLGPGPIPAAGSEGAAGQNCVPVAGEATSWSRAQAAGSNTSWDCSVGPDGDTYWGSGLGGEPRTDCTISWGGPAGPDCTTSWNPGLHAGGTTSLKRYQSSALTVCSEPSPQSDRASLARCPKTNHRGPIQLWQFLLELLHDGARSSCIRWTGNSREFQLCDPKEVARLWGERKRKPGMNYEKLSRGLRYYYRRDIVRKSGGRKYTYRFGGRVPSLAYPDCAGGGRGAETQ
In short: as §1

ETV1 = ETV1 (Homo sapiens, UniProt P50549 1-477); conditions: protein: recombinant; tags: N-terminal GST; dsDNA, one strand shown
In short: as §1

ERF = molecular target: T7, ERF (Homo sapiens, UniProt P50548 1-548); conditions: protein: recombinant; tags: N-terminal GST; dsDNA, one strand shown
T7 sequence: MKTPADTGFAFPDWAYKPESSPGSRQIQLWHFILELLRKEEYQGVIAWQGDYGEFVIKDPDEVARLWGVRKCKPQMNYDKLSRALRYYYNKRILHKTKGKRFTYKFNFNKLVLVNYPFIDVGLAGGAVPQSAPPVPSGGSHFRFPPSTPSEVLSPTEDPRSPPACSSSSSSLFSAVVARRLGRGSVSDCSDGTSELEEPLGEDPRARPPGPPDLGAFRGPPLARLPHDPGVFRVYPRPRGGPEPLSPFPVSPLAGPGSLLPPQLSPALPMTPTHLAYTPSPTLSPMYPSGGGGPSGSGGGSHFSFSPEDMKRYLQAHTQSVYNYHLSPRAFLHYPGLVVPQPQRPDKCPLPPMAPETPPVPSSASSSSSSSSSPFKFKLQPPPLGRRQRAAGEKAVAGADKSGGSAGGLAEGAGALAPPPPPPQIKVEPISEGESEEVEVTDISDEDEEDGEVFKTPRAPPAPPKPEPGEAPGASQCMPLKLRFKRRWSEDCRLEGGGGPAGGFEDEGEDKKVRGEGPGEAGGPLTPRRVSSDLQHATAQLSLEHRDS
In short: as §1

ETV3L = molecular target: T8, ETV3L (Homo sapiens, UniProt Q6ZN32 1-361); conditions: protein: recombinant; tags: N-terminal GST; dsDNA, one strand shown
T8 sequence: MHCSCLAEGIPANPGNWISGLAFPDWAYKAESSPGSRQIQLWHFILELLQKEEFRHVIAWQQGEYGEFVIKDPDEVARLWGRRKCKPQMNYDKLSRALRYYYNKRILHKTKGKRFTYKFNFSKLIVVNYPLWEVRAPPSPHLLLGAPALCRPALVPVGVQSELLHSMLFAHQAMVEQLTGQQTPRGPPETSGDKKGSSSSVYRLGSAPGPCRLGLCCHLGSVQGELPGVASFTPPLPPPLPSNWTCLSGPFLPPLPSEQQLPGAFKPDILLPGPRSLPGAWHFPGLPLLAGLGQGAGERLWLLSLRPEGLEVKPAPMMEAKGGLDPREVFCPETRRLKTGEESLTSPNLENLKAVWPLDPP
In short: as §1

ETV3 = molecular target: T9, ETV3 (Homo sapiens, UniProt P41162-2 1-143); conditions: protein: recombinant; tags: N-terminal GST; dsDNA, one strand shown
T9 sequence: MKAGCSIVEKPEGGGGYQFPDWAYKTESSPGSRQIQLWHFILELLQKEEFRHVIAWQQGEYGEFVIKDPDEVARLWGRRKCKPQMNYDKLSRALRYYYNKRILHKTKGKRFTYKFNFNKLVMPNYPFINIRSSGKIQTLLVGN
In short: as §1

ETV6 = ETV6 (Homo sapiens, UniProt P41212 1-452); conditions: protein: recombinant; tags: N-terminal GST; dsDNA, one strand shown
In short: as §1

HSF1 = HSF1 (Homo sapiens, UniProt Q00613 1-529); conditions: protein: recombinant; tags: N-terminal GST; chain copies: 3; dsDNA, one strand shown
In short: as §1

SPIB, sequence (Q01892 whole entry): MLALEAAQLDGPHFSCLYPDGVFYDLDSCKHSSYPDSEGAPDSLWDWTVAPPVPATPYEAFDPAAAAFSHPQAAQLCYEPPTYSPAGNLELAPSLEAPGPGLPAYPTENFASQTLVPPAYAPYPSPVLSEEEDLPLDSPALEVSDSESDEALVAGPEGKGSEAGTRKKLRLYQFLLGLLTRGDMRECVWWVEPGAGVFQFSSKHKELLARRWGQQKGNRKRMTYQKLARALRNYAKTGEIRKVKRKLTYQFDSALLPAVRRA
ETV6, sequence (P41212 whole entry): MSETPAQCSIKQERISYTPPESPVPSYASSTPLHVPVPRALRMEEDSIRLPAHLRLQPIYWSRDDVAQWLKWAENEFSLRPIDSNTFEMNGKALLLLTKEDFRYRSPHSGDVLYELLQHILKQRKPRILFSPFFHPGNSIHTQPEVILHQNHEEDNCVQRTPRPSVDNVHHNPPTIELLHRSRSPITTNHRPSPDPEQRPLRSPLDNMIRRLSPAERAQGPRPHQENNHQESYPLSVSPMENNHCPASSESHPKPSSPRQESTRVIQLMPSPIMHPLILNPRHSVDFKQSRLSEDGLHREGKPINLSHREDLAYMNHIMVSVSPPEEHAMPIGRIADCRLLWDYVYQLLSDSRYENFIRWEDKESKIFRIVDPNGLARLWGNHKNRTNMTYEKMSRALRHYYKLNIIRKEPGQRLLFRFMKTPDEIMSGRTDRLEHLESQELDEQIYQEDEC
ELF1, sequence (P32519 whole entry): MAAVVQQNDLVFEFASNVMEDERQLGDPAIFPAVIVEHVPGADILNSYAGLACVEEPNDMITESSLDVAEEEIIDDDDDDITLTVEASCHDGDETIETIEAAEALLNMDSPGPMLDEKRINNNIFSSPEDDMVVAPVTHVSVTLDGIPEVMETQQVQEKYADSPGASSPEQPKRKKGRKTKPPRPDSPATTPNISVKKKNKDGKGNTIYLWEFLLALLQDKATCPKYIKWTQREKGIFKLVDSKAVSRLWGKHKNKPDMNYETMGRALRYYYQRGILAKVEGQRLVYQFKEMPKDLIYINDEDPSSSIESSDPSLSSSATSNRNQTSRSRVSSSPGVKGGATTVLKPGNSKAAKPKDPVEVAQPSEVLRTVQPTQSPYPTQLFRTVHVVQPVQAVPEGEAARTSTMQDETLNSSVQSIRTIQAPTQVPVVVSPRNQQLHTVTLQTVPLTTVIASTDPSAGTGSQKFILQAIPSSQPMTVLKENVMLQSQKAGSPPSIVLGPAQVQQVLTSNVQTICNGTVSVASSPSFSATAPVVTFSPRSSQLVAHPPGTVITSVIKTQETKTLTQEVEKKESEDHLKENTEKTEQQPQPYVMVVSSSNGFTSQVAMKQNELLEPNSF
ETV1, sequence (P50549 whole entry): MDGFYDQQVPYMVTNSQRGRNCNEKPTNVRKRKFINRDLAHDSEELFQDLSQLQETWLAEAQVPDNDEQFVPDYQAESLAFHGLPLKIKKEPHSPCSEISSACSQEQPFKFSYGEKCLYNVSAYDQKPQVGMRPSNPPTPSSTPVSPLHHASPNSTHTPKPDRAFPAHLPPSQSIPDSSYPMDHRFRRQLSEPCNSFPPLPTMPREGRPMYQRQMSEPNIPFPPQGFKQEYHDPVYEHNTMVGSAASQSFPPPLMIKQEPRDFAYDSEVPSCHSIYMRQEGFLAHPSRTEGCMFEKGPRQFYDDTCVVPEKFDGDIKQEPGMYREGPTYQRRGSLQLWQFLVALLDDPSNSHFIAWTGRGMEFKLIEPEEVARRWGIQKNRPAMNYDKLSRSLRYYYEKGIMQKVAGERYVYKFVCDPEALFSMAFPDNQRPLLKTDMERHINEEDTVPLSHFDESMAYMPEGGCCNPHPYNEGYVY
HSF1, sequence (Q00613 whole entry): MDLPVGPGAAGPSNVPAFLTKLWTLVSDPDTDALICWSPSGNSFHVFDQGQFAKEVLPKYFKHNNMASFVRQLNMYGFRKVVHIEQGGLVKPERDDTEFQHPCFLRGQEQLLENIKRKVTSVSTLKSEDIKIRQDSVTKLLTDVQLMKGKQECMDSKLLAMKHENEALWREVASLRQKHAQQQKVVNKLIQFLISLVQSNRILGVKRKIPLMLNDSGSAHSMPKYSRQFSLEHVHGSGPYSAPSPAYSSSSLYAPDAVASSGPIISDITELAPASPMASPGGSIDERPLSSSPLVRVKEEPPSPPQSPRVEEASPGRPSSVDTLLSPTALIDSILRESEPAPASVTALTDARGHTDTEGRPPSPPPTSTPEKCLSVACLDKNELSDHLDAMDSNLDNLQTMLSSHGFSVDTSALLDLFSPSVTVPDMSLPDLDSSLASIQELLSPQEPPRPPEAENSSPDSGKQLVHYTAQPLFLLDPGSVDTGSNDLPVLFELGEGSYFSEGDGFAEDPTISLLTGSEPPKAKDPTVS

CCTGGC was tested. Which binding signal (FLI1) did it give?
Its binding signal is 1.03 fold enrichment (6-mer frequency, TF over GST control).

What about the binding signal (GABPA) of the same sequence?
Its binding signal is 1.1 fold enrichment (6-mer frequency, TF over GST control).

And the binding signal (ELF1)?
Its binding signal is 1.07 fold enrichment (6-mer frequency, TF over GST control).

And the binding signal (EHF)?
Its binding signal is 1.04 fold enrichment (6-mer frequency, TF over GST control).

And the binding signal (SPIB)?
The binding signal was 1.03 fold enrichment (6-mer frequency, TF over GST control).

And the binding signal (ELK3)?
Its binding signal is 1.06 fold enrichment (6-mer frequency, TF over GST control).

And the binding signal (ELK4)?
The binding signal was 1.13 fold enrichment (6-mer frequency, TF over GST control).

And the binding signal (ETV2)?
Its binding signal is 1.27 fold enrichment (6-mer frequency, TF over GST control).

And the binding signal (ETV1)?
Its binding signal is 1.04 fold enrichment (6-mer frequency, TF over GST control).

What about the binding signal (ERF) of the same sequence?
The binding signal was 1.03 fold enrichment (6-mer frequency, TF over GST control).

What about the binding signal (ETV3L) of the same sequence?
Its binding signal is 1.08 fold enrichment (6-mer frequency, TF over GST control).

And the binding signal (ETV3)?
The binding signal was 1.01 fold enrichment (6-mer frequency, TF over GST control).

And the binding signal (ETV6)?
Its binding signal is 1.08 fold enrichment (6-mer frequency, TF over GST control).

With GGAATG as the sequence, how does the binding signal (HSF1) read?
The binding signal was 1.25 fold enrichment (6-mer frequency, TF over GST control).

Which results are given for GTGACT?
binding signal (FLI1): 1.02 fold enrichment (6-mer frequency, TF over GST control); binding signal (ETV3L): 1.01 fold enrichment (6-mer frequency, TF over GST control)
